39 compounds from PubChem BioAssay (NCI) can be followed below.

Each structure is given as a SMILES string. Compounds without any hit were thinned out: in the full panel of roughly 83,000, 20% have a hit.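 96-well plates, one dose, 48 hours. Percent growth reported; active if below 10.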 Active and inactive are the calls of the source.

One assay concerns SF-539 CNS. The experiment in a line: NCI-60 one-dose screen, 48 h (100 = growth as untreated, 0 = no growth, -100 = all killed). As to conditions: 10 µM unless noted.
Turning to `CN1CCN(CCCOc2cccc3nc(Nc4ccc(Cl)c(C(F)(F)F)c4)ccc23)CC1`, the growth was 7.03% (active).
Same read-out and setting: next, `C#Cc1cccc(Nc2ncnc3cc(OC)c(OCCCCCCC(=O)NO)cc23)c1`: -1.18% (active).
In the case of `Cc1ccc(-n2nc(C(C)(C)C)cc2NC(=O)NCc2cc(F)ccc2Oc2ccc3c(cnn3CCO)c2)cc1`, the growth is 21.7% (inactive).
Still for that read-out and setting: next, `Cn1ccnc1C(=O)/C=C/c1ccc(CC(=O)Nc2ccc(Br)cc2)cc1`: -38.5% (active).
Still for that read-out and setting: next, `Cc1[nH]n(C(N)=S)c(=O)c1N=Nc1ccc(S(=O)(=O)Nc2ccncn2)cc1`: 99.2% (inactive); `Cc1[nH]c(/C=C2\C(=O)Nc3ccc(F)cc32)c(C)c1C(=O)NC[C@H](O)CN1CCOCC1`: 28% (inactive); `Cn1ncc(Cl)c1-c1cc(C(=O)N[C@H](CN)Cc2cccc(F)c2)sc1Cl`: -31.5% (active).
The same measure, in the same setting: next, `Cn1cc(-c2ncnc3ccc(-c4cnc(Cl)c(NS(C)(=O)=O)c4)cc23)c2ccccc21`: -11.1% (active); `O=[N+]([O-])c1cc(Br)cc2c1[nH]c1ccc(Br)cc12`: 84.6% (inactive); `COc1ccc2c(OCc3nnc4ccc(-c5ccccc5)nn34)ccnc2c1`: 95.1% [2.5 µM] (inactive).
Take `CC(=O)O[C@]1(C)C[C@H](O)[C@]2(O)C=CO[C@H](O[C@@H]3O[C@H](CO)[C@@H](O)[C@H](O)[C@H]3O)[C@@H]21`: the growth was 97.5% (inactive).
Still for that read-out and setting: next, `COc1cc2cc(NCc3ccc(F)cc3)nc(C)c2cc1OC`: -4.69% (active); `O=C(Nc1nc2cccc(-c3ccc(CN4CCS(=O)(=O)CC4)cc3)n2n1)C1CC1`: 79.1% (inactive); `N#Cc1c(-c2ccc(Cl)cc2)csc1NC(=O)Nc1cccc(C(F)(F)F)c1`: 37.9% (inactive).
Same read-out and setting: next, `O=C(c1ccc(/C=C/c2n[nH]c3ccccc23)cc1)N1CCNCC1`: -12% (active); `Cc1cnc(Nc2ccc(OCCN3CCCC3)cc2)nc1Nc1cccc(S(=O)(=O)NC(C)(C)C)c1`: -83.2% (active).
With `CO[C@H]1C[C@@H]2CC[C@@H](C)[C@@](O)(O2)C(=O)C(=O)N2CCCC[C@H]2C(=O)O[C@H]([C@H](C)C[C@@H]2CC[C@@H](OCCO)[C@H](OC)C2)CC(=O)[C@H](C)/C=C(\C)[C@@H](O)[C@H](OC)C(=O)[C@H](C)C[C@H](C)\C=C/C=C/C=C/1C`, the growth was 41.8% (inactive).
On the same count and under the same terms, next, `COc1cc(F)c(F)c(Nc2ccc(I)cc2F)c1NS(=O)(=O)C1(C[C@H](O)CO)CC1`: 53.5% (inactive); `Nc1ccc(S(=O)(=O)O)c2cc(S(=O)(=O)O)cc(O)c12`: 95.8% (inactive).
For the compound `COc1cc2ncnc(Nc3ccc(F)c(Cl)c3)c2cc1NC(=O)/C=C/CN1CCCCC1`, the growth was -89.9% (active).
On the same count and under the same terms, next, `COc1ccc(C(=O)N2c3ccccc3Sc3ccccc32)c(F)c1`: -15.8% (active).
The same measure, in the same setting: next, `O=S1(=O)OC(c2ccc(O)c(Cl)c2)(c2ccc(O)c(Cl)c2)c2ccccc21`: 93.3% (inactive); `C[C@H](NC(=O)c1c(N)nn2cccnc12)c1cc2cccc(C#Cc3cnn(C)c3)c2c(=O)n1-c1ccccc1`: 21.7% (inactive).
Still for that read-out and setting: next, `Cc1cc(O)cc(-c2c(-c3ccnc(-c4cccnc4)c3)cnn2C)c1`: 42.7% (inactive).
Consider `CN1CCN(CCOc2cc(OC3CCOCC3)c3c(Nc4c(Cl)ccc5c4OCO5)ncnc3c2)CC1`, for which the growth was 60% (inactive).

Another assay deals with UACC-257 melanoma. The description is as above. As to conditions: 10 µM unless noted.
For the compound `CC(C)(C)c1ccc(Cn2cc(CSc3nc4ccccc4s3)nn2)cc1`, the growth was 97.3% (inactive).
Still for that read-out and setting: next, `CCN1CCN(Cc2ccc(Cc3ncc(F)c(-c4cc(F)c5nc(C)n(C(C)C)c5c4)n3)nc2)CC1`: 52.8% (inactive); `CC(=O)NCC(=O)N1[C@@H]2CC[C@H]1c1ccc(Nc3ncc(C(F)(F)F)c(NC4CCC4)n3)cc12`: 59.8% [2.5 µM] (inactive).
Regarding `O=C(NOCCO)c1cc(CN2OCCCC2=O)c(F)c(F)c1Nc1ccc(I)cc1F`, the growth was -13.2% (active).
The same measure, in the same setting: next, `CC(C)CC(=O)Nc1n[nH]c2c1CN(C(=O)C1CCN(C)CC1)C2(C)C`: 15.5% (inactive).
Regarding `Cc1ccc(N)cc1CN1C(=O)c2ccccc2C1=O`, the growth is 100% (inactive).
Regarding `COCc1c(-c2ccc(NC(=O)Nc3cc(C(F)(F)F)ccc3F)c(F)c2)c2c(N)ncnn2c1CN1CCOCC1`, the growth is -9.75% (active).
On the same count and under the same terms, next, `O=C(CNc1nc2ccccc2s1)Nc1ccc(-c2nc3ccccc3s2)cc1`: 102% (inactive); `N#CC[C@H](C1CCCC1)n1cc(-c2ncnc3[nH]ccc23)cn1`: 78.9% (inactive); `C=CC(=O)Nc1cc2c(Nc3ccc(F)c(Cl)c3)ncnc2cc1C#CC(C)(C)N1CCN(C)CC1`: -86.2% (active).
Same read-out and setting: next, `CC(=O)C1=C(C)NC(SCc2nnc(-c3ccc(C)cc3)o2)=NC1c1ccc(F)cc1` (centres undefined): 111% (inactive).
Turning to `CNC(=O)c1ccc(Nc2ncc(C(F)(F)F)c(NCc3nccnc3N(C)S(C)(=O)=O)n2)cc1`, the growth is -21.5% (active).
Still for that read-out and setting: next, `C/C=C/C=N/NC(=S)Nc1ccccc1`: 81.1% (inactive); `COc1cc(N2CCC(N(C)C)CC2)ccc1Nc1ncc(Cl)c(Nc2ccccc2P(C)(C)=O)n1`: 17.2% (inactive); `CN1CCN(CCCOc2cccc3nc(Nc4ccc(Cl)c(C(F)(F)F)c4)ccc23)CC1`: 59.3% (inactive).
For the compound `C#Cc1cccc(Nc2ncnc3cc(OC)c(OCCCCCCC(=O)NO)cc23)c1`, the growth is -47.3% (active).
With `Cc1ccc(-n2nc(C(C)(C)C)cc2NC(=O)NCc2cc(F)ccc2Oc2ccc3c(cnn3CCO)c2)cc1`, the growth was -11.2% (active).
Same read-out and setting: next, `Cn1ccnc1C(=O)/C=C/c1ccc(CC(=O)Nc2ccc(Br)cc2)cc1`: 79.1% (inactive).
Still for that read-out and setting: next, `Cc1[nH]n(C(N)=S)c(=O)c1N=Nc1ccc(S(=O)(=O)Nc2ccncn2)cc1`: 117% (inactive).
The same measure, in the same setting: next, `Cc1[nH]c(/C=C2\C(=O)Nc3ccc(F)cc32)c(C)c1C(=O)NC[C@H](O)CN1CCOCC1`: 42.3% (inactive).
`Cn1ncc(Cl)c1-c1cc(C(=O)N[C@H](CN)Cc2cccc(F)c2)sc1Cl`: the growth is -87.7% (active).
Turning to `Cn1cc(-c2ncnc3ccc(-c4cnc(Cl)c(NS(C)(=O)=O)c4)cc23)c2ccccc21`, the growth was 5.53% (active).
Still for that read-out and setting: next, `O=[N+]([O-])c1cc(Br)cc2c1[nH]c1ccc(Br)cc12`: 88.7% (inactive); `COc1ccc2c(OCc3nnc4ccc(-c5ccccc5)nn34)ccnc2c1`: 120% [2.5 µM] (inactive).
In the case of `CC(=O)O[C@]1(C)C[C@H](O)[C@]2(O)C=CO[C@H](O[C@@H]3O[C@H](CO)[C@@H](O)[C@H](O)[C@H]3O)[C@@H]21`, the growth was 109% (inactive).
Still for that read-out and setting: next, `COc1cc2cc(NCc3ccc(F)cc3)nc(C)c2cc1OC`: 88.8% (inactive); `O=C(Nc1nc2cccc(-c3ccc(CN4CCS(=O)(=O)CC4)cc3)n2n1)C1CC1`: 86.2% (inactive).
Still for that read-out and setting: next, `N#Cc1c(-c2ccc(Cl)cc2)csc1NC(=O)Nc1cccc(C(F)(F)F)c1`: 27.8% (inactive); `O=C(c1ccc(/C=C/c2n[nH]c3ccccc23)cc1)N1CCNCC1`: 35.9% (inactive); `Cc1cnc(Nc2ccc(OCCN3CCCC3)cc2)nc1Nc1cccc(S(=O)(=O)NC(C)(C)C)c1`: -78.9% (active).
Consider `CO[C@H]1C[C@@H]2CC[C@@H](C)[C@@](O)(O2)C(=O)C(=O)N2CCCC[C@H]2C(=O)O[C@H]([C@H](C)C[C@@H]2CC[C@@H](OCCO)[C@H](OC)C2)CC(=O)[C@H](C)/C=C(\C)[C@@H](O)[C@H](OC)C(=O)[C@H](C)C[C@H](C)\C=C/C=C/C=C/1C`, for which the growth was 61% (inactive).
Turning to `COc1cc(F)c(F)c(Nc2ccc(I)cc2F)c1NS(=O)(=O)C1(C[C@H](O)CO)CC1`, the growth was -12.7% (active).
The same measure, in the same setting: next, `Nc1ccc(S(=O)(=O)O)c2cc(S(=O)(=O)O)cc(O)c12`: 109% (inactive).
Take `COc1cc2ncnc(Nc3ccc(F)c(Cl)c3)c2cc1NC(=O)/C=C/CN1CCCCC1`: the growth is -77% (active).
The same measure, in the same setting: next, `COc1ccc(C(=O)N2c3ccccc3Sc3ccccc32)c(F)c1`: 67.1% (inactive).
As for `O=S1(=O)OC(c2ccc(O)c(Cl)c2)(c2ccc(O)c(Cl)c2)c2ccccc21`, the growth is 98.9% (inactive).
Still for that read-out and setting: next, `C[C@H](NC(=O)c1c(N)nn2cccnc12)c1cc2cccc(C#Cc3cnn(C)c3)c2c(=O)n1-c1ccccc1`: 39.1% (inactive).
The same measure, in the same setting: next, `Cc1cc(O)cc(-c2c(-c3ccnc(-c4cccnc4)c3)cnn2C)c1`: 83.1% (inactive).
For the compound `CN1CCN(CCOc2cc(OC3CCOCC3)c3c(Nc4c(Cl)ccc5c4OCO5)ncnc3c2)CC1`, the growth was 82.7% (inactive).
